In ChEMBL document CHEMBL2218924, “A broad activity screen in support of a chemogenomic map for kinase signalling research and drug discovery” (Biochem J, 2013):

Columns and labels:
[1] = target: T1, Ephrin type-A receptor 3 (Homo sapiens) (UniProt P29320); details: at 10 µM
T1 sequence (whole entry): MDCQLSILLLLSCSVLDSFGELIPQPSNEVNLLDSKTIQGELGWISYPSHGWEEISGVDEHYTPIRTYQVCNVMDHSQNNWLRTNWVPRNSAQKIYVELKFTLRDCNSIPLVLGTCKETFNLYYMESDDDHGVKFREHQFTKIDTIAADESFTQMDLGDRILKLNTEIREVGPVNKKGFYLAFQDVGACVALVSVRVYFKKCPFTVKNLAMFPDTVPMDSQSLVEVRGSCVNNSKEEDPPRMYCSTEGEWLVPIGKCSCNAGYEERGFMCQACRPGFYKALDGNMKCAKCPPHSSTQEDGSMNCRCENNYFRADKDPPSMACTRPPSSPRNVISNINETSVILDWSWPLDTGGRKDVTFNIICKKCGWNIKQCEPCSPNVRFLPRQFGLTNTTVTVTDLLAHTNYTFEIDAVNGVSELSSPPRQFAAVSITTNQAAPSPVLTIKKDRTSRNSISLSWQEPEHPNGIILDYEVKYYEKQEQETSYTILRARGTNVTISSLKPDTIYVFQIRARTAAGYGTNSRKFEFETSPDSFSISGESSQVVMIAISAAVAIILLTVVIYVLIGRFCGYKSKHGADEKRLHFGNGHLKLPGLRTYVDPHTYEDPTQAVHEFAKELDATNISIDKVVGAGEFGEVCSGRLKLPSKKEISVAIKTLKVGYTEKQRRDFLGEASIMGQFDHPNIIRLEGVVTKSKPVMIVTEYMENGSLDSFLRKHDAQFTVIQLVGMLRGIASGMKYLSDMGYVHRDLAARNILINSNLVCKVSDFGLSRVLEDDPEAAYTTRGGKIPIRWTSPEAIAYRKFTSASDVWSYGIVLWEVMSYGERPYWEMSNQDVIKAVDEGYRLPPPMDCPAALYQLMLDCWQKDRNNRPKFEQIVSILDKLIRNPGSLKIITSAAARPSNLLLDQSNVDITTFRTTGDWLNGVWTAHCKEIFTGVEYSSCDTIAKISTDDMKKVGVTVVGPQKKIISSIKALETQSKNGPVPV

[2] = target: T2, Ephrin type-A receptor 8 (Homo sapiens) (UniProt P29322); details: at 1 µM
T2 sequence (whole entry): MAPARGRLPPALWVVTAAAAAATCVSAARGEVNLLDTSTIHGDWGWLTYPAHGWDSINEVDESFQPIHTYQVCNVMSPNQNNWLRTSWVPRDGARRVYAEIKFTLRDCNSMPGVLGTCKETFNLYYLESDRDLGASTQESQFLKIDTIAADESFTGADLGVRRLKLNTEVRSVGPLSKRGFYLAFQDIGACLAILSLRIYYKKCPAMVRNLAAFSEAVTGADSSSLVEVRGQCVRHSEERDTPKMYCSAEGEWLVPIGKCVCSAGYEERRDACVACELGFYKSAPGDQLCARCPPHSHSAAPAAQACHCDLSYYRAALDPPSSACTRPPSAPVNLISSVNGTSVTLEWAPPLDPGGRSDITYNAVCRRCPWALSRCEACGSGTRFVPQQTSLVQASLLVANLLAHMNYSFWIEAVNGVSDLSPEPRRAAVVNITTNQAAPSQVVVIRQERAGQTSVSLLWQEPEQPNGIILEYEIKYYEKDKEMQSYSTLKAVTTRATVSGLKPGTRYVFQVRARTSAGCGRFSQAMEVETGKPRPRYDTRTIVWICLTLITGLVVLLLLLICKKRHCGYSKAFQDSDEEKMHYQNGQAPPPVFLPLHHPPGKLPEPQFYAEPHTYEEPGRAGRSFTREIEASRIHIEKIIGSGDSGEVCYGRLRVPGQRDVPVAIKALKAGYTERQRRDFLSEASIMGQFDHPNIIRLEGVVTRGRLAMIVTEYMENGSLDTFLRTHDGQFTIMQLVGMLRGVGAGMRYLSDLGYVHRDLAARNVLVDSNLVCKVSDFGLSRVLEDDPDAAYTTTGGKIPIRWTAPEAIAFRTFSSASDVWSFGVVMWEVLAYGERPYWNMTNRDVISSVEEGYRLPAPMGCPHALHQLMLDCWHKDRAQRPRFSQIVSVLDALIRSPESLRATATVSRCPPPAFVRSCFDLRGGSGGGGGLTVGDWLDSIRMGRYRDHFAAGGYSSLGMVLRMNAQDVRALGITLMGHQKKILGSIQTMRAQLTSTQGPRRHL

[3] = target: T2, Ephrin type-A receptor 8 (Homo sapiens); details: at 10 µM
[4] = target: T3, Ephrin type-B receptor 1 (Homo sapiens) (UniProt P54762); details: at 10 µM
T3 sequence (whole entry): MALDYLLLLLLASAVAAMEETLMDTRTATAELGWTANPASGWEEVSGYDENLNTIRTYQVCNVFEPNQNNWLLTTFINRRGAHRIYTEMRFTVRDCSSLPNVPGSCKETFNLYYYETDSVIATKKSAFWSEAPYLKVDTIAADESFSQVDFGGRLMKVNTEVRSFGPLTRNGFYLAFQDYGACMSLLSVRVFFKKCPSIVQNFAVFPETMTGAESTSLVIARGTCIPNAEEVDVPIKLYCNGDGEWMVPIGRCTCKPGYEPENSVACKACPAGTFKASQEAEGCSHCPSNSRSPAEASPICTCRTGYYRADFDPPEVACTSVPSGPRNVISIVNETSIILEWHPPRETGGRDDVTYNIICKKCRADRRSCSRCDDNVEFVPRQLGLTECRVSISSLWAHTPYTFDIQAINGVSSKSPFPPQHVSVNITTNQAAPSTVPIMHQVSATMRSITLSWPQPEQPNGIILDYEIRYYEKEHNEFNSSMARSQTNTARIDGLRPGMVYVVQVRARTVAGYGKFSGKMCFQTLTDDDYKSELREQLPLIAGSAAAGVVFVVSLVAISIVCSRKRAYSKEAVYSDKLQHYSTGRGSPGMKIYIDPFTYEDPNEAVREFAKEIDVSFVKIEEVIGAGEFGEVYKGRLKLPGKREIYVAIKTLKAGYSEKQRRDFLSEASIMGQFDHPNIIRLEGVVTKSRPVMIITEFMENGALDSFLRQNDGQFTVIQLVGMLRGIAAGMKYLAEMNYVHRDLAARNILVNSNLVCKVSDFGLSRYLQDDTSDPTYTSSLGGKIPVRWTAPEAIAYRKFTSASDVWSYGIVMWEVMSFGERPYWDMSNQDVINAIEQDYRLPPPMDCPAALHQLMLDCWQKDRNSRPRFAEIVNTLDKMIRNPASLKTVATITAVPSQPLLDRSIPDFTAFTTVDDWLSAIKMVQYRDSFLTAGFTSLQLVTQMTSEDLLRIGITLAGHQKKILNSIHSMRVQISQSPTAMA

[5] = target: Focal adhesion kinase 1 (Homo sapiens) (UniProt Q05397); details: at 1 µM
[6] = target: Ephrin type-A receptor 7 (Homo sapiens) (UniProt Q15375); details: at 1 µM
[7] = target: Ephrin type-A receptor 7 (Homo sapiens) (UniProt Q15375); details: at 10 µM
[8] = target: T3, Ephrin type-B receptor 1 (Homo sapiens); details: at 1 µM
[9] = target: T4, Ephrin type-B receptor 3 (Homo sapiens) (UniProt P54753); details: at 1 µM
T4 sequence (whole entry): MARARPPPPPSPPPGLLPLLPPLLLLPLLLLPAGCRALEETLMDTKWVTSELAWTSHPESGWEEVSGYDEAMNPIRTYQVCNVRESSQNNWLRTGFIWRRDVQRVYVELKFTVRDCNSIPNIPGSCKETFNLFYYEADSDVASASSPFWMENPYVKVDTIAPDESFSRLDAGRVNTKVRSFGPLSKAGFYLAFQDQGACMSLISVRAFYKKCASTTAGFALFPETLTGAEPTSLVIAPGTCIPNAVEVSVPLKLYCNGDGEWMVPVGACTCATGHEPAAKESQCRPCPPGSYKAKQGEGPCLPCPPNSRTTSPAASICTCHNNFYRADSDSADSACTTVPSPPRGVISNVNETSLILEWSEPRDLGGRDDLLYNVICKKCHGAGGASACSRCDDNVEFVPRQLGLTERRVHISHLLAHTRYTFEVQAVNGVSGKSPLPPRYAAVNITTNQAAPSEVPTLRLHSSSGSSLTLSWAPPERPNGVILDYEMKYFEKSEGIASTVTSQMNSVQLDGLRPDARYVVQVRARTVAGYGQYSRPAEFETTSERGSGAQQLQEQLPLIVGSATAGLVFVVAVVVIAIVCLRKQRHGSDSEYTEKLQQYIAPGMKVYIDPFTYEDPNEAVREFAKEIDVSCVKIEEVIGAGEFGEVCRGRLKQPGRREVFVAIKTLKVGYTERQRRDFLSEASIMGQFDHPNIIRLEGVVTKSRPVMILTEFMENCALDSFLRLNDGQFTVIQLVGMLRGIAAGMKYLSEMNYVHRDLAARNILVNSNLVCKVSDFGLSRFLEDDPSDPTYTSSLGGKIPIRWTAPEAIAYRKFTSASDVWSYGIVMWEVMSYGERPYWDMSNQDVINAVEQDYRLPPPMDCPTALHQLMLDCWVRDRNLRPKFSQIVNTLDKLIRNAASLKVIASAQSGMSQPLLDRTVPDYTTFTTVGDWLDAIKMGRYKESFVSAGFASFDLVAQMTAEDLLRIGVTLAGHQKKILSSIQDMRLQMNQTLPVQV

[10] = target: T4, Ephrin type-B receptor 3 (Homo sapiens); details: at 10 µM
[11] = target: T5, Ephrin type-B receptor 4 (Homo sapiens) (UniProt P54760); details: at 1 µM
T5 sequence (whole entry): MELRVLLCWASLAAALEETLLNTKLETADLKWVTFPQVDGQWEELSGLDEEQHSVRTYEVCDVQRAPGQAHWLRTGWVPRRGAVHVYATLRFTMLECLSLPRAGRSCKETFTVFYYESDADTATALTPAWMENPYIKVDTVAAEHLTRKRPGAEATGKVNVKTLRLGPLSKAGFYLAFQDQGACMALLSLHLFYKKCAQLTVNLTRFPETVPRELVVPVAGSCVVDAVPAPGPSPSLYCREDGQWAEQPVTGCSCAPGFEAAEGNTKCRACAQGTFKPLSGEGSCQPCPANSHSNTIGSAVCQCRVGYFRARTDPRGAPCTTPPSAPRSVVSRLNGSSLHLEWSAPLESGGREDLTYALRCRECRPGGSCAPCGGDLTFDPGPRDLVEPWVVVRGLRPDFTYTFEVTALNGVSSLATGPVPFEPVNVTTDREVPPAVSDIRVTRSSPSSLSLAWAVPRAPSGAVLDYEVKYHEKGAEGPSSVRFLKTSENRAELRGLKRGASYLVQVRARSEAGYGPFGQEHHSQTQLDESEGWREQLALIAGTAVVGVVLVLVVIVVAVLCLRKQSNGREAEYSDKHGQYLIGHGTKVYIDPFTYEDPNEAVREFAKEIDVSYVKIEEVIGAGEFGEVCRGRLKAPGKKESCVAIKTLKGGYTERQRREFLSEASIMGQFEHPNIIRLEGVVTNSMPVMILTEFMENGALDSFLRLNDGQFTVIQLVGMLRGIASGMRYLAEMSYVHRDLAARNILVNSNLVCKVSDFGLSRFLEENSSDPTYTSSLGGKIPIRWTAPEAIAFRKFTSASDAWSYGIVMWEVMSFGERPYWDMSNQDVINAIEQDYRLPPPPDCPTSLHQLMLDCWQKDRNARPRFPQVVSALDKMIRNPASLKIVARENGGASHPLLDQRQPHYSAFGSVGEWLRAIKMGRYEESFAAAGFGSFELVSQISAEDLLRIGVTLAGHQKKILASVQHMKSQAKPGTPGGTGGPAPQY

[12] = target: T5, Ephrin type-B receptor 4 (Homo sapiens); details: at 10 µM
[13] = target: Receptor tyrosine-protein kinase erbB-4 (Homo sapiens) (UniProt Q15303); details: at 10 µM
Receptor tyrosine-protein kinase erbB-4 (Homo sapiens), sequence (Q15303 whole entry): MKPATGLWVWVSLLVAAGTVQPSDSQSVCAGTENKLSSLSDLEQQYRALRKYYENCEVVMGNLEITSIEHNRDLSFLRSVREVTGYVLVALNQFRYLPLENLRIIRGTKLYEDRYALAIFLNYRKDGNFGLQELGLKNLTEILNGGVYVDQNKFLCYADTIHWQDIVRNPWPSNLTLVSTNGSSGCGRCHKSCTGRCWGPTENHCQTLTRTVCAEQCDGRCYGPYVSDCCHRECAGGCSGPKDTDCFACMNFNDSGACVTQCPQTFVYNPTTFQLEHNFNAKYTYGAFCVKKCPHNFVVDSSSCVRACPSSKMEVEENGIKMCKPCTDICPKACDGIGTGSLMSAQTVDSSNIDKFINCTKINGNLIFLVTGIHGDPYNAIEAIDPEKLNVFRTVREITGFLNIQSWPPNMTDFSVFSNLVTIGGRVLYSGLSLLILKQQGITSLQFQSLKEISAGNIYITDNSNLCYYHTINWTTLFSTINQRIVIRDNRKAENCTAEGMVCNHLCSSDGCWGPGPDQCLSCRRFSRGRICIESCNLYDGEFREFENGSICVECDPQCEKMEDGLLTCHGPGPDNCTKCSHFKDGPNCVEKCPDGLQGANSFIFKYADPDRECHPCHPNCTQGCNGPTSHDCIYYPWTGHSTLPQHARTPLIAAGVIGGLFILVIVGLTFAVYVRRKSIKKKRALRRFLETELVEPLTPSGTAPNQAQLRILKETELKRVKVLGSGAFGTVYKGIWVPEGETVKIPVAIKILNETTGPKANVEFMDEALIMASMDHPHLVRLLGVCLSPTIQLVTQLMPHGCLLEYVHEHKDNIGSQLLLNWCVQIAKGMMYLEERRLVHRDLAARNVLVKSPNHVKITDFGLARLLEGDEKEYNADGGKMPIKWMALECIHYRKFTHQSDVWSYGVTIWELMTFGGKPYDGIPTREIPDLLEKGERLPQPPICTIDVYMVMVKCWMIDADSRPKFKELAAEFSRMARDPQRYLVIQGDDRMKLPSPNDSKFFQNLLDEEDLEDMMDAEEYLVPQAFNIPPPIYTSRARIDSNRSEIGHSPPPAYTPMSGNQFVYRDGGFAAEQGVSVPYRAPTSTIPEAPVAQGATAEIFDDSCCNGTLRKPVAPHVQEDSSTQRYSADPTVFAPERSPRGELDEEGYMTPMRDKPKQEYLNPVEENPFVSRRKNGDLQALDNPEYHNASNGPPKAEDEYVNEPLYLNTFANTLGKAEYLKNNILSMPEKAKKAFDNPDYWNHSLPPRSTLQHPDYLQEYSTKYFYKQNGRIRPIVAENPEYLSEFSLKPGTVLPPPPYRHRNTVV

Ephrin type-A receptor 7 (Homo sapiens), sequence (Q15375 28-998 limits assumed): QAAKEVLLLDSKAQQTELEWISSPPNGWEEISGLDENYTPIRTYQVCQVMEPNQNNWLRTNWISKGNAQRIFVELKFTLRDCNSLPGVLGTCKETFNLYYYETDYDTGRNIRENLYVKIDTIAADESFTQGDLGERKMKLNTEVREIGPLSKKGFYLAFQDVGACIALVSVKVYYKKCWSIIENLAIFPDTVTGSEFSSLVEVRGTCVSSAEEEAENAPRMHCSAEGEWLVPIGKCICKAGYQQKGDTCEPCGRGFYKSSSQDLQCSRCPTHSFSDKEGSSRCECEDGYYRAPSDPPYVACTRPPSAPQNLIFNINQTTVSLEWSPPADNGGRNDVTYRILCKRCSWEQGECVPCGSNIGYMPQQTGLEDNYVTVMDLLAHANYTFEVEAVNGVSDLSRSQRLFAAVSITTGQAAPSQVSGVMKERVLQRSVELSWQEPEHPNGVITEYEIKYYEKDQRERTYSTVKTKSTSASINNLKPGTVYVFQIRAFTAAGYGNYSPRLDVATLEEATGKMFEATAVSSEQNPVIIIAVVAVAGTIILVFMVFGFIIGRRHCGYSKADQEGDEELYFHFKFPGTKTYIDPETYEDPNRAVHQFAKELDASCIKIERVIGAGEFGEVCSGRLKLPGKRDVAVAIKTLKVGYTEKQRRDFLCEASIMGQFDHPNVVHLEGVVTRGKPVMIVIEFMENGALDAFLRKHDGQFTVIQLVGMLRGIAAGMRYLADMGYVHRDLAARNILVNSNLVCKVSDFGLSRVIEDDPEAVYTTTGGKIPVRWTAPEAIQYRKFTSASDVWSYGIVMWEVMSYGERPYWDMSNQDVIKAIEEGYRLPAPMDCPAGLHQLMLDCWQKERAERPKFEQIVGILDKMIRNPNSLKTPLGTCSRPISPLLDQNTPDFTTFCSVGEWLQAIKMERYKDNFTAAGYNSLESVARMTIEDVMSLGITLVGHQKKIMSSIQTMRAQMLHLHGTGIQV
Focal adhesion kinase 1 (Homo sapiens), sequence (Q05397 2-1052 limits assumed): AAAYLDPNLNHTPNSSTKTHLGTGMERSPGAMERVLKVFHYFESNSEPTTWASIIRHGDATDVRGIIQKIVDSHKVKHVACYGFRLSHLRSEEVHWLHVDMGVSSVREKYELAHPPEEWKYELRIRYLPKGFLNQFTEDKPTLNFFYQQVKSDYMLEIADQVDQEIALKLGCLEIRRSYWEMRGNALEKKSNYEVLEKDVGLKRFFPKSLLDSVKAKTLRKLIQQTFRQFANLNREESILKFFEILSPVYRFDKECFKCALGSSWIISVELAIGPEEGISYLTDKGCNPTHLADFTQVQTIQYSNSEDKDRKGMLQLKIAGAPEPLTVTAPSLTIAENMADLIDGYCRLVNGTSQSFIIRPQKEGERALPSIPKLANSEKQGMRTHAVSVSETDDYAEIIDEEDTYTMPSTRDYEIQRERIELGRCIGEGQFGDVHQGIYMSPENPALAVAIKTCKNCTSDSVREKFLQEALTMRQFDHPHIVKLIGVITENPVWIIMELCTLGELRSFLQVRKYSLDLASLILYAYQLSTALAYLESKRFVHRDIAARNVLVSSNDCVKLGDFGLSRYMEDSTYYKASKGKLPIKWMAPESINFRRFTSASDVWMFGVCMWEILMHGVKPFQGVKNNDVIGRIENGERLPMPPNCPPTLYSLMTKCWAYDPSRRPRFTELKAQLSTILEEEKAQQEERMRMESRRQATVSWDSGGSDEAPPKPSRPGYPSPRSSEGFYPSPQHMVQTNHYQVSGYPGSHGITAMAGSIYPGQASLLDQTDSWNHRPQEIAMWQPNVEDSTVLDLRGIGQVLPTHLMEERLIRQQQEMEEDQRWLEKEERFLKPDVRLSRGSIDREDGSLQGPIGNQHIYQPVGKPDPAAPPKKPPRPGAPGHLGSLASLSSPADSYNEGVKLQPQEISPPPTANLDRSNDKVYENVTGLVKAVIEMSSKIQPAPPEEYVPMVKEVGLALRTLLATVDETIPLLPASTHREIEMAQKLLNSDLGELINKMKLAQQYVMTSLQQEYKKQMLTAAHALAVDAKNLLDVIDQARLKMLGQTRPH

Compound | residual activity [1] | residual activity [2] | residual activity [3] | residual activity [4] | residual activity [5] | residual activity [6] | residual activity [7] | residual activity [8] | residual activity [9] | residual activity [10] | residual activity [11] | residual activity [12] | residual activity [13]
CC(C)(C)c1nc2c3ccc(F)cc3c3c(=O)[nH]ccc3c2[nH]1 | 72% | 103% | 103% | 99% | 51% | – | – | – | – | – | – | – | –
c1ccc(-c2cnc(Nc3ccc(OCCN4CCCC4)cc3)s2)cc1 | 69% | – | – | 65% | 132% | 104% | 76% | 104% | 112% (inactive) | 120% | 109% | 64% | 61%
